Results filed as inconclusive are left out. Active and inactive are the calls of the source. Unless noted, calls come from the whole dose curve; as a rule, active = well fitted curve in the direction sought with a large enough effect; inconclusive = small, poorly fitted or top-dose-only effect, or another doubt; inactive = no such curve, though single readings can be large; an effect the other way counts as inactive or inconclusive. Numbered stars: 1 amine (or outer) side, 2 acyl side, 3 side chain; on linkers, the order of the positions; unused ones are H or OH. Bridge positions count the residues as written; N and C are the ends. Square brackets hold non-standard residues; d marks the D form. Peptide text beside a SMILES is read from it. * marks the point of attachment. ξ: configuration not given here. ΔAla(Z-3-ureido) = NC(=O)N/C=C(\N)C(=O)O; X1 = NC1=NCCC(C(N[*:1])C(=O)[*:2])N1; ξβ3hOrn = NCCCC(N)CC(=O)*; Dap = NC[CH](N)C(=O)O
Tests used:
[1] = biological target: Ubiquitin carboxyl-terminal hydrolase 1 (Homo sapiens) (UniProt O94782); experiment: Inhibitors of USP1/UAF1: Pilot qHTS (AID 504865);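 note: rhodamine fluorescence freed from ubiquitin-rhodamine substrate followed over time; top concentration of the series differs between compounds; % is set by controls: 0 for no effect and ±100 for the full control effect; nearly all actives have a fitted effect of over 35% in size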
How it was run: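 USP1/UAF1 complex (1nM) preincubated with compound 15 min at room temperature, then Ub-Rho substrate (150nM final) added. Fluorescence read kinetically at 480/540 nm, 6 reads every 60 seconds. Buffer: 50mM HEPES pH 7.8, 0.5mM EDTA, 0.1 mg/ml BSA, 1mM TCEP, 0.01% Tween-20.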

[2] = biological target: Luciferin 4-monooxygenase (Photinus pyralis) (UniProt P08659); experiment: Biochemical firefly luciferase enzyme assay for NPC (AID 624030);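 note: purified P. pyralis luciferase at 10 nM with luciferin and ATP substrate; 0% = DMSO and -100% = full luciferase inhibition by PTC124 control; nearly all actives have a fitted effect of over 70% in size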
How it was run: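 Purified P. pyralis luciferase at 10 nM in 50 mM Tris Acetate (final), luminescence read within 5 minutes of enzyme addition to compounds. Activity normalised to PTC124 versus DMSO; concentration-response curves classed by r2, magnitude and activity.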

[3] = S16 Schwann cell viability assay (CellTiter-Glo assay) (AID 624031);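 note: native untransfected S16 rat Schwann cells; cellular ATP luminescence as a viability measure; plate controls were DMSO-treated cells for no effect and cell-free wells for full effect; nearly all actives have a fitted effect of over 70% in size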
How it was run: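 Parental S16 cells, 24 h compound, 37 °C. ATP-luminescence viability; DMSO = 0% activity, empty wells as reference; curves classified by fit quality and efficacy.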

[4] = S16 Schwann cell PMP22 intronic element beta-lactamase assay (AID 624044; calls by dose curve;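 note: 0% = DMSO and -100% = potassium clavulanate positive control; nearly all actives have a fitted effect of over 15% in size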)
How it was run: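 Beta-lactamase reporter under a PMP22 intronic regulatory element in stable S16 rat Schwann cells; 24 h compound exposure. 460 nm blue signal normalized between DMSO (0%) and potassium clavulanate, with 535 nm FRET tracking viability; curves classed by r2 and response.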

[5] = qHTS profiling for inhibitors of Plasmodium falciparum proliferation (AID 504749);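 note: 0% = DMSO vehicle and full inhibition = artemisinin control; nearly all actives have a fitted effect of over 60% in size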; conditions: P. falciparum in erythrocytes, SYBR Green DNA, 72 h, at 28.7 µM (top of the series)
How it was run: (§1)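 SYBR Green fluorescence (ex 485 nm, em 535 nm) reports parasite DNA after 72 h compound exposure of infected red cells at 0.3% parasitemia, 2.5% hematocrit; signal normalized to 0.29 uM artemisinin and vehicle wells.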

3D7 = experiment: as above; conditions: P. falciparum in erythrocytes, SYBR Green DNA, 72 h; series mostly up to 28.7 µM
How it was run: as §1

7G8 = experiment: as above; conditions: P. falciparum in erythrocytes, SYBR Green DNA, 72 h; series mostly up to 28.7 µM
How it was run: as §1

AA1029 = experiment: as above; conditions: P. falciparum in erythrocytes, SYBR Green DNA, 72 h; series mostly up to 28.7 µM
How it was run: as §1

AS120 = experiment: as above; conditions: P. falciparum in erythrocytes, SYBR Green DNA, 72 h; series mostly up to 28.7 µM
How it was run: as §1

ATS189 = experiment: as above; conditions: P. falciparum in erythrocytes, SYBR Green DNA, 72 h; series mostly up to 28.7 µM
How it was run: as §1

ATS95 = experiment: as above; conditions: P. falciparum in erythrocytes, SYBR Green DNA, 72 h; series mostly up to 28.7 µM
How it was run: as §1

C2A = experiment: as above; conditions: P. falciparum in erythrocytes, SYBR Green DNA, 72 h; series mostly up to 28.7 µM
How it was run: as §1

CP185 = experiment: as above; conditions: P. falciparum in erythrocytes, SYBR Green DNA, 72 h; series mostly up to 28.7 µM
How it was run: as §1

CP191 = experiment: as above; conditions: P. falciparum in erythrocytes, SYBR Green DNA, 72 h; series mostly up to 28.7 µM
How it was run: as §1

CP192 = experiment: as above; conditions: P. falciparum in erythrocytes, SYBR Green DNA, 72 h; series mostly up to 28.7 µM
How it was run: as §1

CP194 = experiment: as above; conditions: P. falciparum in erythrocytes, SYBR Green DNA, 72 h; series mostly up to 28.7 µM
How it was run: as §1

CP201 = experiment: as above; conditions: P. falciparum in erythrocytes, SYBR Green DNA, 72 h; series mostly up to 28.7 µM
How it was run: as §1

CP203 = experiment: as above; conditions: P. falciparum in erythrocytes, SYBR Green DNA, 72 h; series mostly up to 28.7 µM
How it was run: as §1

CP211 = experiment: as above; conditions: P. falciparum in erythrocytes, SYBR Green DNA, 72 h; series mostly up to 28.7 µM
How it was run: as §1

CP215 = experiment: as above; conditions: P. falciparum in erythrocytes, SYBR Green DNA, 72 h; series mostly up to 28.7 µM
How it was run: as §1

CP217 = experiment: as above; conditions: P. falciparum in erythrocytes, SYBR Green DNA, 72 h; series mostly up to 28.7 µM
How it was run: as §1

CP237 = experiment: as above; conditions: P. falciparum in erythrocytes, SYBR Green DNA, 72 h; series mostly up to 28.7 µM
How it was run: as §1

CP238 = experiment: as above; conditions: P. falciparum in erythrocytes, SYBR Green DNA, 72 h; series mostly up to 28.7 µM
How it was run: as §1

CP247 = experiment: as above; conditions: P. falciparum in erythrocytes, SYBR Green DNA, 72 h; series mostly up to 28.7 µM
How it was run: as §1

CP250 = experiment: as above; conditions: P. falciparum in erythrocytes, SYBR Green DNA, 72 h; series mostly up to 28.7 µM
How it was run: as §1

CP252 = experiment: as above; conditions: P. falciparum in erythrocytes, SYBR Green DNA, 72 h; series mostly up to 28.7 µM
How it was run: as §1

CP256 = experiment: as above; conditions: P. falciparum in erythrocytes, SYBR Green DNA, 72 h; series mostly up to 28.7 µM
How it was run: as §1

CP260 = experiment: as above; conditions: P. falciparum in erythrocytes, SYBR Green DNA, 72 h; series mostly up to 28.7 µM
How it was run: as §1

CP262 = experiment: as above; conditions: P. falciparum in erythrocytes, SYBR Green DNA, 72 h; series mostly up to 28.7 µM
How it was run: as §1

CP265 = experiment: as above; conditions: P. falciparum in erythrocytes, SYBR Green DNA, 72 h; series mostly up to 28.7 µM
How it was run: as §1

CP266 = experiment: as above; conditions: P. falciparum in erythrocytes, SYBR Green DNA, 72 h; series mostly up to 28.7 µM
How it was run: as §1

CP268 = experiment: as above; conditions: P. falciparum in erythrocytes, SYBR Green DNA, 72 h; series mostly up to 28.7 µM
How it was run: as §1

CP269 = experiment: as above; conditions: P. falciparum in erythrocytes, SYBR Green DNA, 72 h; series mostly up to 28.7 µM
How it was run: as §1

CP286 = experiment: as above; conditions: P. falciparum in erythrocytes, SYBR Green DNA, 72 h; series mostly up to 28.7 µM
How it was run: as §1

CP291 = experiment: as above; conditions: P. falciparum in erythrocytes, SYBR Green DNA, 72 h; series mostly up to 28.7 µM
How it was run: as §1

CP297 = experiment: as above; conditions: P. falciparum in erythrocytes, SYBR Green DNA, 72 h; series mostly up to 28.7 µM
How it was run: as §1

CP305 = experiment: as above; conditions: P. falciparum in erythrocytes, SYBR Green DNA, 72 h; series mostly up to 28.7 µM
How it was run: as §1

CP315 = experiment: as above; conditions: P. falciparum in erythrocytes, SYBR Green DNA, 72 h; series mostly up to 28.7 µM
How it was run: as §1

CP325 = experiment: as above; conditions: P. falciparum in erythrocytes, SYBR Green DNA, 72 h; series mostly up to 28.7 µM
How it was run: as §1

CP329 = experiment: as above; conditions: P. falciparum in erythrocytes, SYBR Green DNA, 72 h; series mostly up to 28.7 µM
How it was run: as §1

CP335 = experiment: as above; conditions: P. falciparum in erythrocytes, SYBR Green DNA, 72 h; series mostly up to 28.7 µM
How it was run: as §1

DIV14 = experiment: as above; conditions: P. falciparum in erythrocytes, SYBR Green DNA, 72 h; series mostly up to 28.7 µM
How it was run: as §1

DIV17 = experiment: as above; conditions: P. falciparum in erythrocytes, SYBR Green DNA, 72 h; series mostly up to 28.7 µM
How it was run: as §1

DIV30 = experiment: as above; conditions: P. falciparum in erythrocytes, SYBR Green DNA, 72 h; series mostly up to 28.7 µM
How it was run: as §1

Dd2 = experiment: as above; conditions: P. falciparum in erythrocytes, SYBR Green DNA, 72 h; series mostly up to 28.7 µM
How it was run: as §1

ECU = experiment: as above; conditions: P. falciparum in erythrocytes, SYBR Green DNA, 72 h; series mostly up to 28.7 µM
How it was run: as §1

FAB9 = experiment: as above; conditions: P. falciparum in erythrocytes, SYBR Green DNA, 72 h; series mostly up to 28.7 µM
How it was run: as §1

GB4 = experiment: as above; conditions: P. falciparum in erythrocytes, SYBR Green DNA, 72 h; series mostly up to 28.7 µM
How it was run: as §1

HB3 = experiment: as above; conditions: P. falciparum in erythrocytes, SYBR Green DNA, 72 h; series mostly up to 28.7 µM
How it was run: as §1

ICS = experiment: as above; conditions: P. falciparum in erythrocytes, SYBR Green DNA, 72 h; series mostly up to 28.7 µM
How it was run: as §1

JCK = experiment: as above; conditions: P. falciparum in erythrocytes, SYBR Green DNA, 72 h; series mostly up to 28.7 µM
How it was run: as §1

N140 = experiment: as above; conditions: P. falciparum in erythrocytes, SYBR Green DNA, 72 h; series mostly up to 28.7 µM
How it was run: as §1

P93_24 = experiment: as above; conditions: P. falciparum in erythrocytes, SYBR Green DNA, 72 h; series mostly up to 28.7 µM
How it was run: as §1

P94_40 = experiment: as above; conditions: P. falciparum in erythrocytes, SYBR Green DNA, 72 h; series mostly up to 28.7 µM
How it was run: as §1

PAD = experiment: as above; conditions: P. falciparum in erythrocytes, SYBR Green DNA, 72 h; series mostly up to 28.7 µM
How it was run: as §1

PC15 = experiment: as above; conditions: P. falciparum in erythrocytes, SYBR Green DNA, 72 h; series mostly up to 28.7 µM
How it was run: as §1

PC26 = experiment: as above; conditions: P. falciparum in erythrocytes, SYBR Green DNA, 72 h; series mostly up to 28.7 µM
How it was run: as §1

PC49 = experiment: as above; conditions: P. falciparum in erythrocytes, SYBR Green DNA, 72 h; series mostly up to 28.7 µM
How it was run: as §1

SC27B = experiment: as above; conditions: P. falciparum in erythrocytes, SYBR Green DNA, 72 h; series mostly up to 28.7 µM
How it was run: as §1

TAB109 = experiment: as above; conditions: P. falciparum in erythrocytes, SYBR Green DNA, 72 h; series mostly up to 28.7 µM
How it was run: as §1

TAB113 = experiment: as above; conditions: P. falciparum in erythrocytes, SYBR Green DNA, 72 h; series mostly up to 28.7 µM
How it was run: as §1

TAB165 = experiment: as above; conditions: P. falciparum in erythrocytes, SYBR Green DNA, 72 h; series mostly up to 28.7 µM
How it was run: as §1

W2 = experiment: as above; conditions: P. falciparum in erythrocytes, SYBR Green DNA, 72 h; series mostly up to 28.7 µM
How it was run: as §1

Chain of Ubiquitin carboxyl-terminal hydrolase 1 (Homo sapiens) (O94782 whole entry, looked up): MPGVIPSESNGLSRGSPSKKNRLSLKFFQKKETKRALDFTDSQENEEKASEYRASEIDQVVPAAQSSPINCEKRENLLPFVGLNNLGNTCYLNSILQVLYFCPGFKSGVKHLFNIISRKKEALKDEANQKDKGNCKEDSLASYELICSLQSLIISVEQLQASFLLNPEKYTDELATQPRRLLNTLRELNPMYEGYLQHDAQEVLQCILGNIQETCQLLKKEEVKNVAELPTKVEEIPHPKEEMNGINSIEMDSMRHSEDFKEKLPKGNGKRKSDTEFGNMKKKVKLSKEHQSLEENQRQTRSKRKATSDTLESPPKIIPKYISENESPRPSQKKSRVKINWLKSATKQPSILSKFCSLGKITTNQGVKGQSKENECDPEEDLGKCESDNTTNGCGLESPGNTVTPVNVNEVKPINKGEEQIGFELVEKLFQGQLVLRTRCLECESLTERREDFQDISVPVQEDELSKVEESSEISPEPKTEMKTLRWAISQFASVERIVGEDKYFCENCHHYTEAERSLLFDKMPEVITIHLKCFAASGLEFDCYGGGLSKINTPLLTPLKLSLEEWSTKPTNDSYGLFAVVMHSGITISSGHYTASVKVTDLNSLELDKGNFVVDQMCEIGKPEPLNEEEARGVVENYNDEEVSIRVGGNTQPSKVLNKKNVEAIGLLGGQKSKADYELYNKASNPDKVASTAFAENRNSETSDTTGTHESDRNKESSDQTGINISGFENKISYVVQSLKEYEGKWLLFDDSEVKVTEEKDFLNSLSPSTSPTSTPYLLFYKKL
Chain of Luciferin 4-monooxygenase (Photinus pyralis) (P08659 whole entry, looked up): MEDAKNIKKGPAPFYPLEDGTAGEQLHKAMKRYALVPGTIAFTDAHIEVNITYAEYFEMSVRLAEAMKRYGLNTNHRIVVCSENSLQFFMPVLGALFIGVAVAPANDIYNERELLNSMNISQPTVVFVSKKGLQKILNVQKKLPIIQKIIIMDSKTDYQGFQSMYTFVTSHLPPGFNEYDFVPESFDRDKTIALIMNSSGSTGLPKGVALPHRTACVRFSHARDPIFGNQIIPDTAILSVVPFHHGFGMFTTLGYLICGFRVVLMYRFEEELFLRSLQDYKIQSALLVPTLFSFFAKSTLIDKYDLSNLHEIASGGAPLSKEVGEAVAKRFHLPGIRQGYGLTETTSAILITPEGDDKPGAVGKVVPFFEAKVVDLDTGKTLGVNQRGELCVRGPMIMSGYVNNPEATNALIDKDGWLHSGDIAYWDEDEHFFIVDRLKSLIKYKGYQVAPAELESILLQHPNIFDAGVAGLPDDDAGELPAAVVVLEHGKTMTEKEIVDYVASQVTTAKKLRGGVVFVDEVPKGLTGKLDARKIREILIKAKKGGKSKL

NCCCC(N)CC(=O)NCC1NC(=O)C(CO)NC(=O)C(N)CNC(=O)C(C2CCN=C(N)N2)NC(=O)/C(=C/NC(N)=O)NC1=O (stereo not drawn) (H-[Dap]S[Dap](ξβ3hOrn)[ΔAla(Z-3-ureido)][X1]; lactam 1-C; configuration not given here)
inactive: Potency [1] | Potency [2] | Potency [3] | Potency [4] | activity, negative = inhibition ([5]; parasite line A) 10.1% | activity, negative = inhibition ([5]; parasite line B) 0.112% | Potency (3D7) | Potency (7G8) | Potency (AA1029) | Potency (AS120) | Potency (ATS189) | Potency (ATS95) | Potency (C2A) | Potency (CP185) | Potency (CP191) | Potency (CP192) | Potency (CP194) | Potency (CP201) | Potency (CP203) | Potency (CP211) | Potency (CP215) | Potency (CP217) | Potency (CP237) | Potency (CP238) | Potency (CP247) | Potency (CP250) | Potency (CP252) | Potency (CP256) | Potency (CP260) | Potency (CP262) | Potency (CP265) | Potency (CP266) | Potency (CP268) | Potency (CP269) | Potency (CP286) | Potency (CP291) | Potency (CP297) | Potency (CP305) | Potency (CP315) | Potency (CP325) | Potency (CP329) | Potency (CP335) | Potency (DIV14) | Potency (DIV17) | Potency (DIV30) | Potency (Dd2) | Potency (ECU) | Potency (FAB9) | Potency (GB4) | Potency (HB3) | Potency (ICS) | Potency (JCK) | Potency (N140) | Potency (P93_24) | Potency (P94_40) | Potency (PAD) | Potency (PC15) | Potency (PC26) | Potency (PC49) | Potency (SC27B) | Potency (TAB109) | Potency (TAB113) | Potency (TAB165) | Potency (W2)

Reference: PubChem BioAssay (NCATS)
